High-throughput results: PubChem, University of Kansas High Throughput Screening Laboratory
Pf apPOL block: Pf-apPOL inhibitors, biochemical, fluorescence. AID 1794808, 2022. hit rate 0.25% among 210,000. inhibition, % at 10 µM. Recombinant Pf-apPOL, molecular beacon fluorescence, 1.5 h. Plasmodium falciparum apicoplast DNA polymerase (apPOL)
mHTT CaM bind: mutant huntingtin-calmodulin interaction inhibitors – biochemical, AlphaScreen, primary screen. P42858. AlphaScreen His-mHTT/GST-CaM binding, luminescence. inhibition, % at 15 µM. hit rate 3.6% among 190,000;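 also: 0% = both proteins with DMSO and 100% = one protein alone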
Target sequence (P42858 whole entry, looked up, stated change not applied): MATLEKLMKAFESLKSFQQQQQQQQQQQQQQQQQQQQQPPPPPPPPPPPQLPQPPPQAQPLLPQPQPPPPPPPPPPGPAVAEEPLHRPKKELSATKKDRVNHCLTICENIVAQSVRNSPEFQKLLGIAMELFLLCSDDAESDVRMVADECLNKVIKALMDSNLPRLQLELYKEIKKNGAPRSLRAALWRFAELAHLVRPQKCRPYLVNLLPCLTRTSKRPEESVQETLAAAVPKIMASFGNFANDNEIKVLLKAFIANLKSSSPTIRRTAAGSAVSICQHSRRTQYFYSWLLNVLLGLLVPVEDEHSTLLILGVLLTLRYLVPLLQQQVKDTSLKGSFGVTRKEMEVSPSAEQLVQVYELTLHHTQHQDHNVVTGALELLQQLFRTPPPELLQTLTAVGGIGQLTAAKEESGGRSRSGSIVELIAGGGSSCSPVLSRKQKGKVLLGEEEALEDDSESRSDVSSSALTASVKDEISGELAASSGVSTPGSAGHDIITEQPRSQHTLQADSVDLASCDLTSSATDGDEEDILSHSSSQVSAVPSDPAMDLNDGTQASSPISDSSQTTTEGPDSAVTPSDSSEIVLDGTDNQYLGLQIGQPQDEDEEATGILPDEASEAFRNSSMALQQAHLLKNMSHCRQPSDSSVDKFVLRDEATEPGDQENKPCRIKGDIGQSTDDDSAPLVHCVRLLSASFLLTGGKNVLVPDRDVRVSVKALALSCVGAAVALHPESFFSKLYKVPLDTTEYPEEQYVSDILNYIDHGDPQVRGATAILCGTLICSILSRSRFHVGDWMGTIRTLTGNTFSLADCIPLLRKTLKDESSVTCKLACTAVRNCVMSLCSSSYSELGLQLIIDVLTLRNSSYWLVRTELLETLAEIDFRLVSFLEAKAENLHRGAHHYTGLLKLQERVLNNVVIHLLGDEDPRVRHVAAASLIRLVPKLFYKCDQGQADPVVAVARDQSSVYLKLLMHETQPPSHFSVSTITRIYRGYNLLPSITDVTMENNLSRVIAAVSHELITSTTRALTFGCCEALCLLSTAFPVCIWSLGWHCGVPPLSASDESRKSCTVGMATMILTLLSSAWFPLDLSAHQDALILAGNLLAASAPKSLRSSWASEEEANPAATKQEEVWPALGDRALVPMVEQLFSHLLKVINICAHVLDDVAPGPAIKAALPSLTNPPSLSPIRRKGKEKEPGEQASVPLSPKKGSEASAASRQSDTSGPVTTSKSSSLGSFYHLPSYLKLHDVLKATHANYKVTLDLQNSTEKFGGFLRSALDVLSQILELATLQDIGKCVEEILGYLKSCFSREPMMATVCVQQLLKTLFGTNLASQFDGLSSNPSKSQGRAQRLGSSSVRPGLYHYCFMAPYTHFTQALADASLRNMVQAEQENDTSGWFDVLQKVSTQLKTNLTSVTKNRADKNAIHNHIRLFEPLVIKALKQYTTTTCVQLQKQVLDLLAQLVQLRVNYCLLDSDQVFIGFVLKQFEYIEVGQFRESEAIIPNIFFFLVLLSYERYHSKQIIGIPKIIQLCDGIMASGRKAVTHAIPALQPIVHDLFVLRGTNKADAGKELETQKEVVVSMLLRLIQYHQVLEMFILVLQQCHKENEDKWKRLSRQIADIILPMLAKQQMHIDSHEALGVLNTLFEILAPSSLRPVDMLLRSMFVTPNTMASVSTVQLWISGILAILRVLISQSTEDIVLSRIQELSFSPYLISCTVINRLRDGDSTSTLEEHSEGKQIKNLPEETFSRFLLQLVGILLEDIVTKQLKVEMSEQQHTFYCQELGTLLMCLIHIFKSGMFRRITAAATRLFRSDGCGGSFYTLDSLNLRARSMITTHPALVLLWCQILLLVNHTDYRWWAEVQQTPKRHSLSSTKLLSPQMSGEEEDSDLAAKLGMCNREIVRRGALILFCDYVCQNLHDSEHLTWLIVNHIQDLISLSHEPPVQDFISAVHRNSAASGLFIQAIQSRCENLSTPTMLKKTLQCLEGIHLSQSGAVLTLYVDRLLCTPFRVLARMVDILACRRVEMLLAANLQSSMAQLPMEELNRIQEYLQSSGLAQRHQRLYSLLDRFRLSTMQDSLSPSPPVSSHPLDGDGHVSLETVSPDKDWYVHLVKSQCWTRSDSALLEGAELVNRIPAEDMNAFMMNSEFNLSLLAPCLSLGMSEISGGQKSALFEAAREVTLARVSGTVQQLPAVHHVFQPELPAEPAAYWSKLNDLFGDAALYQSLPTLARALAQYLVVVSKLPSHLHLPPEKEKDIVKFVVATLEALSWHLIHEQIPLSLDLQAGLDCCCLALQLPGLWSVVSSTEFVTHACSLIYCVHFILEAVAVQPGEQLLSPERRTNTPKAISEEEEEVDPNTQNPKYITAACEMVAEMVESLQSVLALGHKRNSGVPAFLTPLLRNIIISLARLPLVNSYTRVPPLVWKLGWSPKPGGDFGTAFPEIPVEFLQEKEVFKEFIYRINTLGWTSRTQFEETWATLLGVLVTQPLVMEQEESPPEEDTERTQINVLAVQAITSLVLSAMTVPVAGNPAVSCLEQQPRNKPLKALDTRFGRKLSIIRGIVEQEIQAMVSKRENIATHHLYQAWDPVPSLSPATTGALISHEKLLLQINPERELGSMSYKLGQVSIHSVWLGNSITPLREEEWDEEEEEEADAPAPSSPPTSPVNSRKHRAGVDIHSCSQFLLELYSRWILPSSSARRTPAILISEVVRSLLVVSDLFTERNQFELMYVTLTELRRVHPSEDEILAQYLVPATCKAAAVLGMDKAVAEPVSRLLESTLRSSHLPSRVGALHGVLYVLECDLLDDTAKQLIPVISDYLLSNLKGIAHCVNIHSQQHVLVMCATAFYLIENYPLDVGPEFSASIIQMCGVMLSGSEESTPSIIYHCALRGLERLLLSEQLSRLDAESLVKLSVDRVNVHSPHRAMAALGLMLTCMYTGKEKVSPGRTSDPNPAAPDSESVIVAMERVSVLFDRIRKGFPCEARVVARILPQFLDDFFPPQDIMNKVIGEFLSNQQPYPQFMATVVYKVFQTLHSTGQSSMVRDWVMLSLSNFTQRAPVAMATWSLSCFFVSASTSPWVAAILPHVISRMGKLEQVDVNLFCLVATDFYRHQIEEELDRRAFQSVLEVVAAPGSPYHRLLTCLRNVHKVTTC
* marks the source's active call; other numbers are inactive results; i = inactive; . = no result shown; + = active, no number; ! = not confirmed by another sample. A selection: hits, their analogues and other compounds. The true share with any hit is near 3.5%. Rule as the data show it: active = inhibition above about 50%; inactive = the rest.

SMILES	Pf apPOL block	mHTT CaM bind
Oc1ccc2nc(-c3ccccc3)[nH]c2c1	7.4	9.0
O=C(c1cnccn1)N1CCN(c2cc(-n3cccn3)ncn2)CC1	-0.2	-10.0
c1ccc(C2=NNC(c3ccccc3)=NN2)cc1	98.8*!	24.0
COc1ccc(N2C=C(C#N)S(=O)(=O)c3c(F)cccc32)c(OC)c1	1.0	-8.0
CN(C(=O)Cc1c(C(=O)O)[nH]c2ccc(Cl)cc12)c1ccc(Br)cc1	0.6	10.0
CC1C(=O)N(Cc2cn(Cc3ccco3)nn2)CCS(=O)(=O)N1Cc1ccc(-c2ccncc2)cc1 (stereo not drawn)	8.9	29.5
Cc1ccc(N2C=NS(=O)(=O)c3cccnc32)cc1C	0.4	-8.2
COc1ccccc1NC(=O)c1sc2[nH]c(=O)c(C(=O)O)cc2c1N	3.7	13.0
Cc1ccc(-c2c(C(=O)NCCN3CCN(c4ccccc4)CC3)oc(=O)c3ccccc23)cc1	-0.8	54.0*
COc1ccc(C(=O)N2CCc3c(c(C(=O)NCc4ccc5c(c4)OCO5)nn3C)C2)cc1	-6.7	47.5
Cc1cc(C)c2c(=O)c3cc(C4CCCCC4)ccc3[nH]c2n1	-8.5	11.8
Nc1nc2ccccc2n1CCOc1ccc(Br)cc1	-2.3	73.1*
Cc1cccc(NC(c2ccccc2F)c2ccc3cccnc3c2O)n1 (stereo not drawn)	-13.0	99.0*
O=C(NC1CCCCCC1)c1cc2cc3ccc(Cl)cc3nc2o1	-2.8	-5.0
O=C(NCCc1ccncc1)C1CCCN(c2cnn(Cc3ccccc3)c(=O)c2)C1 (stereo not drawn)	-9.2	1.3
CC(C)c1cc(=O)n(CC(=O)NCCn2nc(-c3cccs3)ccc2=O)cn1	-4.0	-7.4
CCOc1ccc(-n2cc(C(=O)N(C)C3CCCCC3)c3cc(OC)c(OC)cc3c2=O)cc1	-78.9	27.0
Cn1nc(NC(=O)c2ccc(F)cc2Cl)c2c1NC(=O)CC2c1ccco1 (stereo not drawn)	-4.2	-9.8
COc1cccc2c1OC(c1cccc(Cl)c1)N1N=C(c3ccco3)CC21 (stereo not drawn)	-28.2	12.0
Cc1cccc(-c2noc(C3CCCN3C(=O)Cc3cccc(Cl)c3)n2)c1 (stereo not drawn)	-5.5	79.4*
CCn1c(C2CCN(Cc3ccncc3)C2)nc2cccnc21 (stereo not drawn)	-11.4	3.9
O=C1NC(=O)N(c2cccc(Br)c2)C(=O)/C1=C/c1ccc(N2CCCC2)o1	-4.3	14.0
C1=C(c2ccc3c(c2)c2c4n3CCNC4CCC2)CCC1 (stereo not drawn)	1.9	55.0*
COCCNC(=O)CC1CCN(C(=O)c2sc(-c3ccc(C)cc3)nc2C)CC1	-2.7	1.2
Cc1cc(OCC(O)CSc2ccccn2)ccc1Cl (stereo not drawn)	-7.9	-48.5
SMILES	Pf apPOL block	mHTT CaM bind
CC1=CC(=O)C(C(C)C)=C/C1=N\Oc1c([N+](=O)[O-])cc(Cl)cc1[N+](=O)[O-]	-0.3	+
CCOC(=O)c1ccccc1NC(=O)N1CCC2(CC1)Nc1ccccc1-n1cccc12	4.5	59.8*
CN(C)c1nc2cc(C(=O)NCC3CC3)sc2n1-c1ccccc1	0.7	6.6
CCOc1cc(/C=C2\SC(=N)NC2=O)ccc1OC	-1.1	11.0
O=C1NC(c2ccccc2F)Nc2sc3c(c21)CCCC3 (stereo not drawn)	-2.4	0.0
O=c1c2ccccc2c(-c2ccccc2)nn1-c1cc(N2CCN(CCO)CC2)ccc1[N+](=O)[O-]	-4.4	46.3
COc1ccc(N2C(=O)C3C(c4cccc(OC)c4O)NC(CC(C)C)(C(=O)O)C3C2=O)cc1 (stereo not drawn)	23.5	7.0
CCC(=O)N1CCc2cc(Br)cc(S(=O)(=O)NCc3cccnc3)c21	-0.8	-3.0
Cn1cc2c3c(cccc31)CN(C(=O)Cc1ccccc1Cl)CC2	-2.6	50.3*
NC1=NC(c2ccc(Cl)cc2)=CC(c2ccc(F)cc2)S1 (stereo not drawn)	.	67.5*
CC(=O)Nc1ccc(C(=O)NCc2cccc(Cl)c2)c(N2CCOCC2)c1	-1.9	8.8
CCC(=O)Nc1ccc(O)c(-c2nc3cc(C)ccc3o2)c1	53.8*	5.5
COc1ccc(C2SCC(=O)N2CCc2ccc(OC)c(OC)c2)c(OC)c1 (stereo not drawn)	13.5	6.0
Cc1ccc(C(=O)N2CCN(c3cccc(Cl)c3)CC2)cc1	-6.3	23.2
CCOc1ccc(C2C(C#N)=C(C(C#N)C#N)NC(O)(C3CC3)C2[n+]2ccc(C)cc2)cc1 (stereo not drawn)	-2.8	17.0
Cc1c(C(=O)NCc2ccc(F)cc2)oc2ccc(S(=O)(=O)N3CCCCCC3)cc12	51.6*	-2.0
CN(C)c1nc2cc(C(=O)N3CCCC3)sc2n1-c1ccccc1	-1.5	50.1*
Oc1ccc(Oc2ncc(Cl)cc2Cl)cc1	.	-3.0
COc1ccc(Cl)cc1NC(=O)N1CCCC(c2nnc(-c3ccccc3F)s2)C1 (stereo not drawn)	-10.5	-9.8
CC12CC3(C)CC(C)(C1)CC(C(=O)Nc1ccc(C45CC6CC(CC(C6)C4)C5)cc1)(C2)C3	-2.9	1.5
O=[N+]([O-])c1ccc(-c2csc(Nc3ccc4c(c3)OCO4)n2)cc1	1.0	55.1*
CC1CCN(C(=O)C(C2CCCC2)N2CCN(C(=O)c3cccs3)CC2)CC1 (stereo not drawn)	-2.4	-0.9
CC/C(C)=C1\C(=O)NN(c2ccc(Br)cc2)C1=O	-1.2	74.0*
CN(C)C=CC=C1CCCC1=O	89.3*	.
N#C/C(=C\c1c[nH]c2ccccc12)C(=O)Nc1cc([N+](=O)[O-])ccc1Cl	-3.6	7.0
SMILES	Pf apPOL block	mHTT CaM bind
OCC(CO)(CO)NCC(O)Cn1c2ccccc2c2ccccc21 (stereo not drawn)	3.7	2.4
NC(=Nc1nc2ccccc2o1)NC(=O)c1ccco1	0.9	0.6
Nc1c(C(=O)Nc2ccc(Oc3ccccc3)cc2)nnn1Cc1ccccc1	-4.3	11.0
Cc1[nH]n(-c2ccccc2)c(=O)c1C=Nc1c(C)[nH]n(-c2ccccc2)c1=O	-2.0	8.0
O=C1NC(=O)N(Cc2ccc(F)cc2)C(=O)/C1=C\c1cc2c(cc1[N+](=O)[O-])OCO2	2.8	67.0*
COc1cc(OC)cc(C2=Cc3ccccc3C(CC(C)=O)N2c2ccc(-c3cncnc3)cc2)c1 (stereo not drawn)	-3.1	50.1*
Fc1ccc(-c2cc3n(c2)CCn2cccc2-3)c(F)c1	-2.1	100.0*
Cc1ccc([N+](=O)[O-])cc1N=Cc1cccc(O)c1	-3.6	9.0
CCc1ccc(CNC(=O)C2CCN(c3nc4ccc(C)cc4[nH]3)CC2)cc1	-11.3	20.0
Cc1ccc(C2=NN(C(=O)CN3CCOCC3)C(c3ccccc3)C2)cc1C (stereo not drawn)	-2.0	52.1*
COC(CNC(=O)c1ccc(N2CCN(c3ccccn3)CC2)c([N+](=O)[O-])c1)OC	2.1	9.0
Cc1ccc(-c2nc(C(=O)Nc3ccc(Cl)cc3)cs2)n1C	-5.1	-7.4
COC(=O)c1ccc(C=C2Oc3cc(OCC(C)=O)ccc3C2=O)cc1	-6.2	-0.2
COc1ccc(C(Nc2ccccn2)c2ccc3ccc(C)nc3c2O)cc1 (stereo not drawn)	-0.6	72.0*
CN(C)C(=O)c1ccc(-c2nnc(NCc3ccccc3)c3ccccc23)cc1	-2.2	33.2
Cc1ccnc(NC(c2ccc(F)cc2)c2ccc3cccnc3c2O)c1 (stereo not drawn)	1.7	98.0*
C#CCOc1ccc(/C=C2\NC(=O)N(CC(=O)Nc3cccc(C)c3)C2=O)cc1	0.4	0.0
